# Laboratory results from the supplement of paper PMC8728848.
# The entries come from a sample that favours the strongest signals as a whole.
# How the values were obtained:
# Assay in all cases: glycan array binding signal (z-score within array); higher = stronger binding
# Settings in all cases: glycan notation: IUPAC condensed, linker removed; mutation: E227G
# [1] = biological target: Neu5Ac(a2-6)Gal(b1-4)GlcNAc(b1-2)Man(a1-3)[Gal(b1-4)GlcNAc(b1-2)Man(a1-6)]Man(b1-4)GlcNAc(b1-4)GlcNAc
# In short: (§1)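 Negative Z-scores can be read as non-binding. The Z-score is calculated within each array and then averaged across arrays of one protein sequence at different concentrations or buffers and across linkers. Arrays, 3228 in all, were curated from the Consortium for Functional Glycomics database and kept only where the protein sequence was available.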
# [2] = biological target: Neu5Ac(a2-6)Gal(b1-4)GlcNAc(b1-2)[Neu5Ac(a2-6)Gal(b1-4)GlcNAc(b1-4)]Man(a1-3)[GlcNAc(b1-4)][Neu5Ac(a2-6)Gal(b1-4)GlcNAc(b1-4)Man(a1-6)]Man(b1-4)GlcNAc(b1-4)GlcNAc
# In short: as §1
# Neu5Ac(a2-8)Neu5Ac = biological target: Neu5Ac(a2-8)Neu5Ac
# In short: as §1
# [3] = biological target: Neu5Ac(a2-8)Neu5Ac(a2-3)[Gal(b1-3)GalNAc(b1-4)]Gal(b1-4)Glc
# In short: as §1
# [4] = biological target: Neu5Ac(a2-8)Neu5Ac(a2-8)Neu5Ac
# In short: as §1
# [5] = biological target: Neu5Ac9Ac(a2-3)Gal(b1-3)GlcNAc
# In short: as §1
# [6] = biological target: Neu5Gc(a2-6)Gal(b1-4)GlcNAc
# In short: as §1
# [7] = biological target: Neu5Gc(a2-8)Neu5Ac(a2-3)Gal(b1-4)GlcNAc
# In short: as §1
binder,measurement,setting,value
"Epa1-NP-mutant-E227G (Candida glabrata), Q6VBJ0 (protein) MILNPALFLNKCVCIYTTLILLLLTNGGYATSSNDISLASKDPTTFPLGCSPDITTPKKGLSMELYSYDFRKKGSYPCWDAAYLDPNYPRTGYKSHRLLAKVDGVTGNINFYYHATKGCTPQLGHLPASYNYPKPLTMTNFTMLLYGYFRPKVTGFHTFTISADDLLFVNFGAGNAFDCCRRDSSADHFGNYQAYAIWGSKTAKDELTVHLDAGVYYPIRLFYNNRGYDGALSFTFKTESNENTVSDFSEYFFSLDDTEEGCPGLISYDSSCASVKTSKIIGIDYHTETPNENLVPITKTIYHLGIPCTGTTTTPLCGSGFYDPLANKCVTINTSSTSSVTKTTSHTTSKEVSFHSSISSQKTLIPKSIPSPYGPIKSQSIPTEMETSSEISSSEYAFSDVISTPSHSPYTKKHSSLNSSSYTSTVIHSLTSYSISQGIFSTSLSEQNITSKSSTDKFSTATSMSNNITQSSIIISQFSTNNENYTTTSMHTSSDKISTETLNNSISTTTSILFSNSSTILKNNTTIISSDKDTHYHPVNPTIVCSTNKTEIICASITQPSISNSNNHWSSSVLKFNSTTVRSTLPSSAGSNETSINVPFSSSTESNTSTSSTSTSNSKMVRSTLPSSAGSNETSISVPFSSSTESNTSTSSTSTSNSKMVRSTLPSSAGSNETSINVPFSSSTESNTSTSSTSTSNSKTVRSTPFSSAGIIMTSLSQRNNKSASSYASSNSKCYNTADSCRKVHSTPSYLLTSSYTSEGVDYDCSLVSTKLKINDTNCVNNKHTTKSCLKTSVTTTIPTLEIKTARKSSSNTIGLHSYPTSSPNKSISSAPIIGYISSFKTIKTASPSYQTSDLTTITTITSLNNPGSTAVENTHESNDKSRKTSSNDISSKHSVIKETKDAVESSNKSHQTNTLKCSSIIIASSSHNSYESLGGTTLTLTLSKVYSPQNNDTLPFLEISEVNPSRTVLPESSKMMQYLTSTEERNKTARNTIATNIVSISTFHFEGEGNAIRMGYTQLLLMLIGIIVMNIGT",glycan array binding signal (z-score),[1],-0.187
same,glycan array binding signal (z-score),[2],-0.059
same,glycan array binding signal (z-score),Neu5Ac(a2-8)Neu5Ac,-0.302
same,glycan array binding signal (z-score),[3],0.176
same,glycan array binding signal (z-score),[4],-0.128
same,glycan array binding signal (z-score),[5],-0.253
same,glycan array binding signal (z-score),[6],-0.199
same,glycan array binding signal (z-score),[7],-0.226
